From PubChem BioAssay AID485284 (NMMLSC, 2010) come the findings set out here.

Measured potencies and affinities stand elsewhere.

This assay in a line: inhibitors of CD8+ T cell–vesicle binding, dose response, mouse 2C CD8+ T cells, flow cytometry (AID 485284).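 Also: drosophila derived vesicles carrying Ld MHC with QL9 peptide plus B7-1 and ICAM-1; vesicle binding seen as anti-B7-1 PE fluorescence on CD8 gated cells.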 The settings on record: 2C mouse CD8+ T cell-exosome binding; at 45 µM (top of the series).

`Cc1cc(S(=O)(=O)N2CCN(Cc3ccccc3)CC2)c(C)s1`: the binding remaining, % of control was found to be 94.5%.
For `O=C(NC(=S)NCc1ccco1)c1ccc(Br)cc1`, the binding remaining, % of control was 136%.
Regarding `COc1ccccc1C(=O)COC(=O)C1CCN(S(=O)(=O)c2ccc(C)c(C)c2)CC1`, the binding remaining, % of control turned out to be 24.2%.
In the case of `CS(=O)(=O)c1cccc(-c2csc(N3CCC(C(N)=O)CC3)n2)c1`, the binding remaining, % of control came to 150%.
For `CC1CCCN(CC(=O)NC(=O)NC2CCCCC2)C1` (stereo not drawn) the value was 109%; for `CCN1CCN(c2ccc(NC(=O)c3cc4ccccc4cc3OC)cc2C)CC1`, 128%; for `CCOC(=O)c1c(NC(=O)CN2C(=O)NC3(CCC(C)CC3)C2=O)sc(C)c1-c1ccc(C)cc1` (stereo not drawn), 108%.
On to `O=C(Nc1ccccc1F)C1CCCN(S(=O)(=O)c2cccc3cccnc23)C1` (stereo not drawn), for which the binding remaining, % of control was 105%.
As to `Cc1cnc(C(=O)Nc2ccc(C)c(S(=O)(=O)N3CCCCC3)c2)cn1`, the binding remaining, % of control came out at 114%.
`O=C(NC1CCCCCC1)C1CCN(S(=O)(=O)c2ccccc2)CC1`: the binding remaining, % of control came to 137%.
On to `CCCc1nnc(NC(=O)c2ccc(S(=O)(=O)N(C)c3ccccc3OC)cc2)s1`, for which the binding remaining, % of control was 142%.
Regarding `COc1cc(OC)c2cc(C(=O)N[C@H](C(=O)N3CCC[C@H]3C(=O)O)C(C)C)n(C)c2c1`, the binding remaining, % of control is 99.6%.
As for `CC1CCN(S(=O)(=O)Cc2ccccc2Cl)CC1`, the binding remaining, % of control was 118%.
For `O=C(CN1C(=O)NC2(CCCCCC2)C1=O)N1CCN(c2ccc(F)cc2)CC1` the value was 110%; for `CN1CCN(S(=O)(=O)c2cccc(C(=O)Nc3cc(C(F)(F)F)ccc3N3CCCCC3)c2)CC1`, 51.4%.
Regarding `CCOc1ccc(S(=O)(=O)N2CCC(C(=O)Nc3cc(S(C)(=O)=O)ccc3Cl)CC2)cc1`, the binding remaining, % of control stood at 106%.
For `COc1ccccc1NC(=O)Cn1cnc2sc(C)c(S(=O)(=O)N3CCCCC3)c2c1=O` the value was 115%; for `N#Cc1cccc(NC(=O)CN2C(=O)NC3(CCCCCC3)C2=O)c1`, 176%; for `COc1cc(F)c(C2=CC(=O)C[C@H](c3ccc(F)cc3)C2)cc1F`, 108%.
Turning to `COc1ccccc1N1CCN(C(=O)C2CCCN(S(=O)(=O)c3ccc(C)cc3)C2)CC1` (stereo not drawn), the binding remaining, % of control was 132%.
Take `CC(=O)c1cccc(NC(=O)c2ccncc2)c1`: the binding remaining, % of control is 35.3%.
For `CCCCN(C(=O)COC(=O)c1ccc(C=O)cc1)c1c(N)n(CCC)c(=O)[nH]c1=O`, the binding remaining, % of control came to 50.1%.
The result for `CCCOc1ccc(C2=CC(=O)C[C@H](c3ccc(OC)cc3)C2)cc1` reads 143%; that for `COc1ccc(NC(=O)Nc2c(O)ccc3ccccc23)cc1`, 76.2%; that for `Cc1ccc2oc(=O)c(/C=C(\O)c3sc(C)nc3C)nc2c1`, 119%.
For `COc1ccccc1NS(=O)(=O)c1cc(NC(=O)CNC(=O)c2cc(C)cc(C)c2)ccc1C`, the binding remaining, % of control worked out at 40.9%.
Take `O=C(NCc1cccnc1)C(=O)NCC(c1ccco1)N1CCN(c2ccccc2)CC1` (stereo not drawn): the binding remaining, % of control is 110%.
With `O=C(c1ccc(N2C(=O)C3CC=C(Cl)CC3C2=O)cc1)N1CCCCC1` (stereo not drawn), the binding remaining, % of control amounted to 18.5%.
As for `CN1CCN(S(=O)(=O)c2ccc(C(=O)Nc3ccccc3)cc2)CC1`, the binding remaining, % of control came to 124%.
For `Cc1ccc(S(=O)(=O)N2CCN(CCOc3c(Cl)cccc3Cl)CC2)cc1C`, the binding remaining, % of control came to 100%.
As to `Cc1nc2sc(C(c3ccccc3)N3CCN(c4ccccc4F)CC3)c(O)n2n1` (stereo not drawn), the binding remaining, % of control was determined as 163%.
The result for `Cc1ccc(S(=O)(=O)c2c(N)n(NC(=O)c3ccccc3C)c3nc4ccccc4nc23)cc1` reads 100%; that for `Cc1cc(N2CCN(C)CC2)nc2ccc(NC(=S)N3CCC4(CC3)OCCO4)cc12`, 147%.
